Data from PubChem BioAssay (NCATS).
“And” between values parts separate entries of the source, which are not always exact repeats. Equal entries are not always repeated. Records with an inconclusive call do not appear. The source made the active and inactive calls. Unless noted, calls come from the whole dose curve; as a rule, active = well fitted curve in either direction with a large enough effect (not every such curve was filed as active); inconclusive = small, poorly fitted or top-dose-only effect, or another doubt; inactive = flat fitted curve, though single readings scatter.

What was measured:
[1] = Stat Signaling Pathway (AID 446); conditions: ME-180 (cervical carcinoma) SIE beta-lactamase reporter, IL-6 stimulated, 5 h;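 note: ME-180 cervical cancer cells given 40 pM IL-6 alongside compound; SIE-controlled beta-lactamase reporter measured as 460/530 nm FRET emission ratio; % is set by controls: 0 for no effect and ±100 for the full control effect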
In short: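 FRET read-out (405 nm excitation, 460/530 nm emission) of a beta-lactamase reporter under a STAT-inducible element in ME-180 cervical carcinoma cells. Cells with compound receive 40 pM IL-6 for 5 h. Values are normalised to AC90 stimulation and AC90 JAK-inhibitor controls.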

[2] = molecular target: Mitogen-activated protein kinase 10 (Mus musculus) (UniProt Q61831); assay: JNK3 AlphaScreen Assay (AID 530); conditions: JNK3 lysate, c-Jun phosphorylation; series mostly up to 57.1 µM;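 note: kinase came from lysate of stimulated human HepG2 cells; signal reports phosphorylation of biotinylated GST-cJun 1-79 at Ser73 with 10 µM ATP; % is set by controls: 0 for no effect and ±100 for the full control effect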
In short: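 Biotinylated GST-cJun(1-79) served as substrate for JNK3 in HepG2 lysates stimulated with IL-1beta and TNF-alpha. ATP was 10 uM final, pH 7.6. Ser73 phosphorylation was quantified by AlphaScreen (680 nm excitation).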

[3] = molecular target: 3',5'-cyclic-AMP phosphodiesterase 4B (Homo sapiens) (UniProt Q07343); assay: qHTS Assay for Inhibitors of PDE-IV (AID 607; active = well fitted activation curve with a large enough effect in the main read-out, with a control signal flat, not every such curve was filed as active; note: % of control where 0% means no effect); conditions: HEK293 ACTOne CNG channel cells, membrane potential fluorescence; series mostly up to 22.9 µM
Chain of 3',5'-cyclic-AMP phosphodiesterase 4B (Homo sapiens) (Q07343 whole entry, looked up): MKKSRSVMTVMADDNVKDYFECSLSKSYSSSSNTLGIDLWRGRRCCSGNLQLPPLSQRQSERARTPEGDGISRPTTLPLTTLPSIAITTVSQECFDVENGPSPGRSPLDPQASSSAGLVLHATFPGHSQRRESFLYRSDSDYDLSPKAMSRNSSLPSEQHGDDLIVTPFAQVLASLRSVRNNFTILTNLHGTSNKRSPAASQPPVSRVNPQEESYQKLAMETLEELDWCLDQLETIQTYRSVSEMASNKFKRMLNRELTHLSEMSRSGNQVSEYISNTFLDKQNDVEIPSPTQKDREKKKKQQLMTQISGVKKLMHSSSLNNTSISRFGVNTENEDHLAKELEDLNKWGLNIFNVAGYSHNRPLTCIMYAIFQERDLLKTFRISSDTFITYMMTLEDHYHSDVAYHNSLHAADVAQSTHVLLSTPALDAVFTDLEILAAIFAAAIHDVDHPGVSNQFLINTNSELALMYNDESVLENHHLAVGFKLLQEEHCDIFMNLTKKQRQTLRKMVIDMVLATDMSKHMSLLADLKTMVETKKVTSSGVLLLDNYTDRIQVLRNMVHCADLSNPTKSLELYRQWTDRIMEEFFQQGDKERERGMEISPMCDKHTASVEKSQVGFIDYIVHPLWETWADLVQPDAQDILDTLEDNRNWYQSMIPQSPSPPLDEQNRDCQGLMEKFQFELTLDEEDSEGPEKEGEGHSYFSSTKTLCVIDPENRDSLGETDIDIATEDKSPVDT
In short: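 Cell-based read-out of cAMP via a modified cyclic nucleotide-gated channel and membrane potential dye (535/590 nm) in HEK293 cells expressing PDE4 endogenously. Compounds tested up to 22.9 uM final; 100 uM RO 20-1724 reference.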

[4] = molecular target: Glucocorticoid receptor (Homo sapiens) (UniProt P04150); assay: GR-GFP Redistribution (AID 450;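 active = compounds whose dose series gives a full or clear partial fitted curve of increased nuclear translocation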; note: potency is the fitted concentration of half-maximal effect); conditions: U2OS GR-GFP nuclear translocation, laser cytometry, 2 h
Chain of Glucocorticoid receptor (Homo sapiens) (P04150 whole entry, looked up, the tested form may be a part): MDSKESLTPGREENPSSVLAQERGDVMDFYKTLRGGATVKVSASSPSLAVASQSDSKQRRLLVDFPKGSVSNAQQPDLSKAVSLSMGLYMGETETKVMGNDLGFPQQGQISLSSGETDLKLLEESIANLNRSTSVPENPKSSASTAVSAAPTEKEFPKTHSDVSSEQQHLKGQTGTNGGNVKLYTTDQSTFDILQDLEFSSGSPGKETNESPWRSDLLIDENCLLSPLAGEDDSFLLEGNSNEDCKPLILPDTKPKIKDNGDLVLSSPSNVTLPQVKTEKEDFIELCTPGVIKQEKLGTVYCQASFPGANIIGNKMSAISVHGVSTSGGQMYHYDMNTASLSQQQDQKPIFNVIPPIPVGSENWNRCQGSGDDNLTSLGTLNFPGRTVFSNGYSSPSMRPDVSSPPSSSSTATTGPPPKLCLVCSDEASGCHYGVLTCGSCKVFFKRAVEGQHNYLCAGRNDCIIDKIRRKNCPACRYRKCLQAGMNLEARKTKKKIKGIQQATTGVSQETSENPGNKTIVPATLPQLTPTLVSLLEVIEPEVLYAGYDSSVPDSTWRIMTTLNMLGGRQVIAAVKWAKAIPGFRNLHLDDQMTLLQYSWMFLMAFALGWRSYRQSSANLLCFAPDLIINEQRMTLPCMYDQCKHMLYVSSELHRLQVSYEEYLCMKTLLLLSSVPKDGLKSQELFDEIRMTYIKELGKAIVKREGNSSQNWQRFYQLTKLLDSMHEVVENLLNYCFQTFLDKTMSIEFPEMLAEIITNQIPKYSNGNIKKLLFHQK

[5] = molecular target: Glucocorticoid receptor (Homo sapiens) (UniProt P04150); assay: GR-EFC Redistribution (AID 451; calls by dose curve; note: potency is the fitted concentration of half-maximal effect); conditions: CHO-K1 GR-EFC translocation, beta-gal luminescence, 2 h
In short: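 CHO-K1 cells stably expressing nuclear-localized β-gal enzyme acceptor and GR fused C-terminally to the enzyme donor fragment; ligand-driven nuclear translocation restores β-gal by complementation. Compounds titrated up to 46 uM final, 2 h at 37 °C; luminescence read.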

[6] = Cell Viability - N2a (AID 540; active = well fitted curve in the direction sought with a large enough effect; an effect the other way counts as inactive or inconclusive;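 note: cells exposed to compound for 40 h at 37 °C; plate controls were DMSO alone for no effect and tamoxifen control for full effect; nearly all actives have a fitted effect of over 45% in size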); conditions: N2a mouse neuroblastoma cell viability; activity change, negative = cytotoxicity: at 92.2 µM (top of the series)
In short: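 In this qHTS cytotoxicity screen, ATP-dependent luciferase luminescence reports viable N2a cells after a 40 hr compound exposure in complete culture medium. Potencies are AC50 values from standard Hill equation fits.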

[7] = Cell Viability - NIH 3T3 (AID 541; active = well fitted curve in the direction sought with a large enough effect; an effect the other way counts as inactive or inconclusive;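 note: cells exposed to compound for 40 hours; plate controls were DMSO alone for no effect and tamoxifen positive control for full effect; nearly all actives have a fitted effect of over 25% in size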); conditions: NIH 3T3 cell viability, qHTS; at 92.2 µM (top of the series)
In short: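 In this cytotoxicity screen, acute toxicity is scored as an ATP drop measured by CellTiter-Glo in NIH 3T3 fibroblasts following a 40 hr, 37 °C incubation with compound.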

[8] = Cell Viability - HUV-EC-C (AID 542; active = well fitted curve in the direction sought with a large enough effect; an effect the other way counts as inactive or inconclusive;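 note: cells exposed to compound for 40 hours; nearly all actives have a fitted effect of over 35% in size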; note: potency is the fitted concentration of half-maximal effect; for activity change, negative = cytotoxicity: % is set by controls: 0 for no effect and ±100 for the full control effect); conditions: HUV-EC-C endothelial cell viability, qHTS; series mostly up to 92.2 µM
In short: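 Concentration-dependent ATP loss in HUV-EC-C cells is the measure. Exposure lasts 40 hr at 37 °C; luminescence follows CellTiter-Glo addition, and Hill fits give AC50.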

[9] = Cell Viability - H-4-II-E (AID 543; active = well fitted curve in the direction sought with a large enough effect; an effect the other way counts as inactive or inconclusive;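 note: cells exposed to compound for 40 hours; nearly all actives have a fitted effect of over 35% in size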; note: potency is the fitted concentration of half-maximal effect); conditions: H-4-II-E rat hepatoma viability; series mostly up to 92.2 µM
In short: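 AC50 from Hill-modelled qHTS concentration-response curves. H-4-II-E rat hepatoma cells in complete medium, 40 hr exposure at 37 °C, viability by CellTiter-Glo ATP luminescence.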

[10] = Cell Viability - SH-SY5Y (AID 544; active = well fitted curve in the direction sought with a large enough effect; an effect the other way counts as inactive or inconclusive;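 note: cells exposed to compound for 40 hours; nearly all actives have a fitted effect of over 55% in size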); conditions: SH-SY5Y neuroblastoma cell viability; viability change, negative = cytotoxic: at 92.2 µM (top of the series)
In short: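 Quantitative HTS in SH-SY5Y neuroblastoma cells, 40 hr treatment at 37 °C, ATP content by luciferase luminescence; AC50 from Hill fits.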

[11] = Cell Viability - Renal Proximal Tubule (AID 545; active = well fitted curve in the direction sought with a large enough effect; an effect the other way counts as inactive or inconclusive;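 note: cells exposed to compound for 40 hours; nearly all actives have a fitted effect of over 40% in size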); conditions: renal proximal tubule cells viability, primary cells of rat origin; activity change, negative = cytotoxicity: at 91.7 µM (top of the series)
In short: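 Viability taken as intracellular ATP (CellTiter-Glo luminescence) after 40 hr, 37 °C compound treatment of primary proximal tubule cells from rat kidney, 1000 cells/well; Hill-equation fits of qHTS concentration-response data gave AC50.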

[12] = Cell Viability - Mesenchymal (AID 546; active = well fitted curve in the direction sought with a large enough effect; an effect the other way counts as inactive or inconclusive;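 note: cells exposed to compound for 40 hours before reading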); conditions: mesenchymal cells viability, qHTS; activity change, negative = cytotoxicity: at 91.7 µM (top of the series)
In short: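 In this qHTS cytotoxicity format, glomerulus-derived human mesenchymal kidney cells received compound for 40 hr, then luciferase-based ATP quantitation. Concentration-response data were fitted with the Hill equation.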

[13] = Cellular Toxicity (caspase-3) HepG2 (AID 654; active = well fitted curve in the direction sought with a large enough effect; an effect the other way counts as inactive or inconclusive; note: potency is the fitted concentration of half-maximal effect;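 for caspase-3 activation: cells exposed to compound for 16 hours before reading; 0% = DMSO alone and 100% = caspase signal from 100 µM tamoxifen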); conditions: HepG2 caspase-3 activation, luminescence; series mostly up to 92.2 µM
In short: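 Concentration-response AC50 values reflect caspase-3/7 induction in HepG2 cells after 16 hours of compound exposure, quantified by luminescence from liberated aminoluciferin and referenced to 100 uM tamoxifen as full stimulation.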

[14] = Cellular Toxicity (caspase-3) Jurkat (AID 655; active = well fitted curve in the direction sought with a large enough effect; an effect the other way counts as inactive or inconclusive;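 note: cells exposed to compound for 16 h at 37 °C before reading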); conditions: Jurkat caspase-3 activation, luminescence, DMSO = 0%, tamoxifen = 100%; at 92.2 µM (top of the series)
In short: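 Luminescent Caspase-Glo 3/7 read-out (20 min, room temperature) after 16 h compound treatment at 37 C of 5000 Jurkat cells per well. AC50 derived by Hill-equation fitting, scaled between DMSO basal and 100 uM tamoxifen stimulation.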

[15] = Cellular Toxicity (caspase-3) HUV-EC-C (AID 656; active = well fitted curve in the direction sought with a large enough effect; an effect the other way counts as inactive or inconclusive; note: potency is the fitted concentration of half-maximal effect); conditions: HUV-EC-C cells, caspase-3 activation (apoptosis); series mostly up to 92.2 µM
In short: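 Luminescent Caspase-Glo 3/7 readout after 16 h, 37 °C compound exposure of HUV-EC-C endothelial cells, 1000 per well, complete medium. AC50 derived by Hill fitting, with DMSO as baseline and 100 uM tamoxifen as full activation.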

[16] = Cellular Toxicity (caspase-3) SHSY5Y (AID 657; active = well fitted curve in the direction sought with a large enough effect; an effect the other way counts as inactive or inconclusive); conditions: SH-SY5Y caspase-3 activation, DMSO zero, 10 µM staurosporine = 100%; series mostly up to 91.7 µM
In short: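 Luminescent Caspase-Glo 3/7 read-out, 1 hr room temperature, follows 16 hours of compound treatment of SH-SY5Y cells at 37 °C. Normalization: DMSO basal, 10 uM staurosporine as 100%; AC50 values from Hill-equation concentration-response fits.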

[17] = Cellular Toxicity (caspase-3) BJ (AID 658; active = well fitted curve in the direction sought with a large enough effect; an effect the other way counts as inactive or inconclusive;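 note: 0% = DMSO basal and 100% = 10 µM staurosporine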); conditions: BJ fibroblasts, luminescence, normalized: DMSO 0%, staurosporine 100%; series mostly up to 91.7 µM
In short: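 Plated BJ cells (1000/well) rested 5 hr, received compound for 16 hr at 37 °C, then Caspase-Glo 3/7 reagent for 1 hr at room temperature before luminescence reading.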

[18] = Cellular Toxicity (caspase-3) MRC-5 (AID 659; active = well fitted curve in the direction sought with a large enough effect; an effect the other way counts as inactive or inconclusive;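 note: 0% = DMSO basal and 100% = 10 µM staurosporine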); conditions: MRC-5 cells, luminescence; Potency: caspase-3 activation; series mostly up to 91.7 µM
In short: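 Apoptosis readout in MRC-5 cells: luciferase light generated after caspase 3/7 cleaves a peptide-aminoluciferin substrate, measured post 16 hr compound incubation at 37 °C.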

[19] = Cellular Toxicity (caspase-3) Mesangial (AID 660; active = well fitted curve in the direction sought with a large enough effect; an effect the other way counts as inactive or inconclusive;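 note: combined caspase 3 and 7 activity read by Caspase-Glo luminescence; cells exposed to compound for 16 h before the caspase read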); conditions: mesangial cells, normalized: DMSO 0%, 100 µM tamoxifen 100%; at 91.7 µM (top of the series)
In short: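 AC50 values come from Hill-equation fits of caspase 3/7 activation, measured as Caspase-Glo luminescence in human glomerular mesangial cells exposed to compound for 16 h at 37 °C; 100% set by 100 uM tamoxifen.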

[20] = Cellular Toxicity (caspase-3) SK-N-SH (AID 661; active = well fitted curve in the direction sought with a large enough effect; an effect the other way counts as inactive or inconclusive;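 note: 0% = DMSO basal and 100% = 10 µM staurosporine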); conditions: SK-N-SH caspase-3 activation, qHTS; series mostly up to 91.7 µM
In short: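 Apoptosis readout in SK-N-SH neuroblastoma: Caspase-Glo 3/7 luminescence following 16 hr treatment in complete culture medium. Normalization used DMSO and 10 uM staurosporine controls.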

C[N+](C)(C)CCCCCC[N+](C)(C)C
inactive: activity, negative = inhibition ([1]; at 17.2 µM (top of the series)) 8.45% | activity, negative = inhibition ([1]; at 38 µM (top of the series)) 9.91% | outcome [2] | outcome [3]

Clc1ccc(Cn2c(CN3CCCC3)nc3ccccc32)cc1
inactive: activity, negative = inhibition ([1]; at 17.2 µM (top of the series)) -8.1% and 3.26% | activity, negative = inhibition ([1]; at 38 µM (top of the series)) 0.465% | Potency [4] > 46 µM and > 20.6 µM | Potency [5] > 46 µM and > 20.6 µM | outcome [2] | outcome [3]

CCN(CC)CCOC(=O)c1ccc(N)cc1
inactive: activity, negative = inhibition ([1]; at 17.2 µM (top of the series)) 13% | activity, negative = inhibition ([1]; at 38 µM (top of the series)) -13.6% | outcome [2] | outcome [3]

CC[C@]1(O)C[C@@H]2CN(CCc3c([nH]c4ccccc34)[C@@](C(=O)OC)(c3cc4c(cc3OC)N(C)[C@H]3[C@@](O)(C(=O)OC)[C@H](OC(C)=O)[C@]5(CC)C=CCN6CC[C@]43[C@@H]65)C2)C1
inactive: activity, negative = inhibition ([1]; at 17.2 µM (top of the series)) -9.58% | Potency [4] > 20.6 µM

COc1ccc(-c2coc3cc(O)cc(O)c3c2=O)cc1
inactive: activity, negative = inhibition ([1]; at 17.2 µM (top of the series)) 5.25% | Potency [4] > 46 µM and > 20.6 µM | Potency [5] > 46 µM | outcome [2]

CCCNC(=O)NS(=O)(=O)c1ccc(Cl)cc1
inactive: activity, negative = inhibition ([1]; at 17.2 µM (top of the series)) -8.89% and -0.985% | activity, negative = inhibition ([1]; at 38 µM (top of the series)) -1.14% | Potency [4] > 46 µM and > 20.6 µM | Potency [5] > 46 µM and > 20.6 µM | outcome [2] | Potency [6] | activity change, negative = cytotoxicity [7] 4.29% | Potency [8] | Potency [9] | Potency [10] | Potency [11] | Potency [12] | outcome [3] | Potency [13] | caspase-3 activation [14] -0.0991% | Potency [15] | outcome [16] | outcome [17] | Potency [18] | caspase-3 activation [19] -0.968% | Potency [20]

c1cc(-c2sc(-c3ccncc3)c(-c3ccncc3)c2-c2ccncc2)ccn1
inactive: activity, negative = inhibition ([1]; at 7.69 µM (top of the series)) 7.72% | Potency [4] > 46 µM | Potency [5] > 9.22 µM | activity change, negative = inhibition [2] -6.48% [at 11.4 µM] | outcome [3]

NC(N)=Nc1nc(CSCC/C(N)=N/S(N)(=O)=O)cs1
inactive: activity, negative = inhibition ([1]; at 17.2 µM (top of the series)) 12% and 11.5% | activity, negative = inhibition ([1]; at 38 µM (top of the series)) 1.63% | Potency [4] > 46 µM and > 20.6 µM | Potency [5] > 46 µM and > 20.6 µM | outcome [2] | outcome [3]

CC(=O)N[C@@H](CS)C(=O)O
inactive: activity, negative = inhibition ([1]; at 17.2 µM (top of the series)) 3.22% | Potency [4] > 20.6 µM

CC/C(=C(\c1ccccc1)c1ccc(OCCN(C)C)cc1)c1ccccc1
inactive: activity, negative = inhibition ([1]; at 17.2 µM (top of the series)) 14.2% | activity, negative = inhibition ([1]; at 38 µM (top of the series)) 2.62% | Potency [4] > 46 µM and > 20.6 µM | Potency [5] > 46 µM and > 20.6 µM | outcome [2]
active: activity change, negative = cytotoxicity [6] -117% | Potency [8] 50.1 µM | Potency [9] 50.1 µM | viability change, negative = cytotoxic [10] -99.3% | activity change, negative = cytotoxicity [11] -109% | activity change, negative = cytotoxicity [12] -91.4% | Potency [13] 50.1 µM | Potency [15] 63.1 µM

O=c1c(-c2ccc(O)cc2)coc2cc(O)ccc12
inactive: activity, negative = inhibition ([1]; at 38 µM (top of the series)) -22% | Potency [4] > 46 µM | Potency [5] > 46 µM | outcome [2] | Potency [6] | Potency [8] | Potency [10] | Potency [11] | Potency [12] | outcome [3] | Potency [13] | caspase-3 activation [14] -7.71% | Potency [15] | outcome [16] | outcome [17] | Potency [18] | caspase-3 activation [19] -3.39% | Potency [20]

CCN(CC)C(=O)c1ccc(O)c(OC)c1
inactive: activity, negative = inhibition ([1]; at 17.2 µM (top of the series)) 4.07% and -1.09% | activity, negative = inhibition ([1]; at 38 µM (top of the series)) -11.7% | Potency [4] > 46 µM and > 20.6 µM | Potency [5] > 46 µM and > 20.6 µM | outcome [2] | outcome [3]

O=C1NCC2(CCN(CCc3ccccc3)CC2)O1
inactive: activity, negative = inhibition ([1]; at 17.2 µM (top of the series)) 8.61% | activity, negative = inhibition ([1]; at 38 µM (top of the series)) 4.62% | Potency [4] > 46 µM and > 20.6 µM | Potency [5] > 46 µM and > 20.6 µM | outcome [2] | outcome [3]
